Unmarked numbers belong to inactive results. Calls of active or inactive are those of the source. Unless noted, no stated cut-off is given here; in the data, active means inhibition above about 36%; inactive means the rest.
Key:
[1] = tested on: transactivating tegument protein VP16 (Human herpesvirus 1); experiment: compounds suppressing VP16-driven luciferase signal – cell-based, luminescence, single concentration, counter-screen for SRC2 inhibitor project (AID 652007); conditions: cell-based VP16 transactivation luciferase reporter, at 8.9 µM, stronger effect = higher value
[2] = biological target: Nuclear receptor coactivator 2 (Homo sapiens) (UniProt Q15596); experiment: inhibition of GAL4-SRC2 driven luciferase expression – cell-based, luminescence, HEK293, triplicate, confirmation (AID 652008;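 active means mean inhibition above 46.5%, the solvent-only control mean plus 3 SD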;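 further: 0% = DMSO-treated cells and 100% = Gossypol at 36 µM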); conditions: HEK293 GAL4-SRC2 luciferase reporter, at 8.9 µM, stronger effect = higher value
Chain of Nuclear receptor coactivator 2 (Homo sapiens) (Q15596 whole entry, looked up, the tested form may be a part): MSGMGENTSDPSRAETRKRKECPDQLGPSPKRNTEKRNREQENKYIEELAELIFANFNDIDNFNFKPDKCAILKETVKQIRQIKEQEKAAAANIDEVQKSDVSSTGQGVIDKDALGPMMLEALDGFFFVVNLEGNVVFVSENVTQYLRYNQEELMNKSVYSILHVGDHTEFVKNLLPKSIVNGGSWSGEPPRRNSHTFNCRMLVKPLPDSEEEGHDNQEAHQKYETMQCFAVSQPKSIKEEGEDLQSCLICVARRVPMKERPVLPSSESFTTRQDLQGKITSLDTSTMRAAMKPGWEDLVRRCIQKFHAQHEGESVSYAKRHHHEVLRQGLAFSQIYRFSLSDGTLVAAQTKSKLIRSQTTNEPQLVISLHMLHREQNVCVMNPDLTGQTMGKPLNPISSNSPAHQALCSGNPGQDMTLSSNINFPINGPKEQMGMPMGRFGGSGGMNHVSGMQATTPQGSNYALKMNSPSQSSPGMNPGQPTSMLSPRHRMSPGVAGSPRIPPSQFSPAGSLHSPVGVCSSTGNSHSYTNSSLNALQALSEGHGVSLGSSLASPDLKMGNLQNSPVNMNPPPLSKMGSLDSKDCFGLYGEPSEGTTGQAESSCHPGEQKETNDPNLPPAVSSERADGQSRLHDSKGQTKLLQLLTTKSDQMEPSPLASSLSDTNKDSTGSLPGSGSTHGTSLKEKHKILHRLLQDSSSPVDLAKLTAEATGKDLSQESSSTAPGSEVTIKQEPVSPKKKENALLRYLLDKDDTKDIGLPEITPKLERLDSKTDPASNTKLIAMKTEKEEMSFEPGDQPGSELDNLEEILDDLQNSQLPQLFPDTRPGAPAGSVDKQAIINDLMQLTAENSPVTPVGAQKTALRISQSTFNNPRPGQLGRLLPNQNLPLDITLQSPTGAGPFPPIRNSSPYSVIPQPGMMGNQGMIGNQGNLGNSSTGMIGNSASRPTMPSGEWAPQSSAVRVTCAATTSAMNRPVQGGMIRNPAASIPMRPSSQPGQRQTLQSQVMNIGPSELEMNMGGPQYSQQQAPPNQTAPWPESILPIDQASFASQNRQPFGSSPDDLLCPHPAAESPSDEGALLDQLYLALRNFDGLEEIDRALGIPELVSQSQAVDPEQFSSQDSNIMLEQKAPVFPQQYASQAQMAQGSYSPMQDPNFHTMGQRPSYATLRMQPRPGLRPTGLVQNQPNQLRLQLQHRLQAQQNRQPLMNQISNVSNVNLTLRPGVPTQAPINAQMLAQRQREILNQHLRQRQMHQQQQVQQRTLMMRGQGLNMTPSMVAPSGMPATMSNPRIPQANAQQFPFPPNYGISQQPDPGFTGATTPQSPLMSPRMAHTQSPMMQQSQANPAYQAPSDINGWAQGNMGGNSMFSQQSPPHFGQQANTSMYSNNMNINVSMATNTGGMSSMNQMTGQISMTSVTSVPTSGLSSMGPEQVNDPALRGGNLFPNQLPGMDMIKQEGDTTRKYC

Row | Compound | inhibition [1] [%] | inhibition [2]
1 | Cc1cccc(N(Cc2ccccc2)C(=O)CCl)c1 | 15 | 33.4%
2 | Cc1csc(NC(=O)CSc2ccc([N+](=O)[O-])cn2)n1 | -0.96 | -30.9%
3 | N=c1nc(SCCC(=O)O)ss1 | 14.4 | 51.7% (active)
4 | CCOC(=O)c1c(NC(=O)c2cnn3c2NC(c2cccc(OC)c2)CC3C(F)(F)F)sc2c1CCCC2 (stereo unspecified) | 16.7 | -21.9%
5 | COc1ccc(NC(=O)COc2coc(CN3CCN(c4ccccc4)CC3)cc2=O)cc1 | -6.47 | -1.96%
6 | CNc1ccc(N=Nc2cccc3ncccc23)cc1 | -76 | 14.4%
7 | Cc1ccc(C(=O)/C=C/Nc2ccccn2)cc1 | 31.1 | 77% (active)
8 | CCc1ccc(CNC(=O)c2cc3c(C)nc4ccccc4c3o2)cc1 | 20.6 | 10.3%
9 | O=S(=O)(O)Sc1ccccc1 | -0.6 | 4.75%
10 | CCOc1ccc(-c2c(C(=O)N/N=C/c3cccc(Br)c3)nnn2-c2nonc2N)cc1 | -5.94 | -23.4%
11 | C[C@@H]1C[C@H]2O[C@@H]2/C=C\C=C\C(=O)Cc2cc(O)cc(O)c2C(=O)O1 | 34.7 | 15.2%
12 | CC1=C(C(=O)N2CCOCC2)CC(CC(=O)NCCCCc2ccccc2)C(=O)N1Cc1ccc(C(C)(C)C)cc1 (stereo unspecified) | 12.6 | 2.06%
13 | CC(c1nccs1)N(C)C(=O)CCc1nnc(-c2ccc(-c3ccccc3)cc2)o1 (stereo unspecified) | -11 | 30.6%

From PubChem BioAssay
